Measured values published in PubChem BioAssay AID435001 (Southern Research Specialized Biocontainment Screening …, 2010).
A number with no mark means an inactive call. No rule for the calls is given here.

The molecules below were run against Large T antigen (Simian virus 40) (UniProt P03070) (assay: large T antigen ATP hydrolysis inhibition – biochemical, ADP-Hunter, purified TAg, synthesized compounds (AID 435001)). Conditions: purified TAg ATPase, ADP-Hunter fluorescence; series mostly up to 100 µM; inhibition: at the top concentration.
Chain of Large T antigen (Simian virus 40) (P03070 whole entry, looked up): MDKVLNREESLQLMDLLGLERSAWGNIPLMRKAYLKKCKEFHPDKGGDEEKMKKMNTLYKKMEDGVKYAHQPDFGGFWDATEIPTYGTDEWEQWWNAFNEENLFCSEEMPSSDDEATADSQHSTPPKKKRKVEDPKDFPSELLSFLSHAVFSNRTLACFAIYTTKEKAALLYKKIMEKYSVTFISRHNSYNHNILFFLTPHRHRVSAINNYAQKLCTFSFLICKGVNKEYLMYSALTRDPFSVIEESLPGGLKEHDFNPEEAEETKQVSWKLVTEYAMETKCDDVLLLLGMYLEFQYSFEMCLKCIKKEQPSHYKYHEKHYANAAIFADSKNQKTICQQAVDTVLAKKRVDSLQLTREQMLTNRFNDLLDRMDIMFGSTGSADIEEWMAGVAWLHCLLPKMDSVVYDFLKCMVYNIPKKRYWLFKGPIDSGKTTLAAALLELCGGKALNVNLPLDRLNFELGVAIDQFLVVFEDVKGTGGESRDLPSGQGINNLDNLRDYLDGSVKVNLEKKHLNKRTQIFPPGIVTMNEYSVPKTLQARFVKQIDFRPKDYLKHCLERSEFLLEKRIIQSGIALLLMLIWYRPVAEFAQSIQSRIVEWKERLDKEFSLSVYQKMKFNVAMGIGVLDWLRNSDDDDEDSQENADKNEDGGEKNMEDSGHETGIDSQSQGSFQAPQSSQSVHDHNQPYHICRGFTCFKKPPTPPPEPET

Q: For `COc1ccc(C2(c3ccc(OC)cc3)CC2)cc1`, which “inhibition” value is on record?
A: -7.64%

Q: `C=C(c1ccc(OC)cc1)c1ccc(OC)cc1` was tested. Which “inhibition” value did it give?
A: -6.97%

Q: Which “inhibition” value does the source give for `COc1ccc(C(C)(C)c2ccc(OC)cc2)cc1` here?
A: -5.01%

Q: `COc1ccc(C(C)(O)c2ccc(OC)cc2)cc1` was tested. Which “inhibition” value did it give?
A: -10.5%
